Where “and” joins values, the source holds several entries; their conditions need not be identical. Identical values can stand only once. Calls of active or inactive are those of the source.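 The calls were made as follows, unless noted: active = compound that reduces growth-factor-driven endothelial tube area in a mixed cell culture, no cutoff stated; inactive = the rest.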

Results on five compounds are retold here after PubChem BioAssay.

Experiment [1] is described as follows: Wnt pathway potentiators raising nuclear beta-catenin – imaging, WNT3A-conditioned medium, mouse C2C12, NPC library, primary screen (AID 1117326; in the data active = nuclear beta-catenin stimulation mostly above about 4.2%, no sharp cut-off; inactive = mostly below about 10%). The conditions noted are these: stronger effect = higher value.
Experiment [2] in a line: stimulators of insulin release from INS-1E, primary screen, cell-based, 5 mM glucose, NPC library (AID 1117329;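 active = compound raises insulin release from rat beta cells at 5 mM glucose, no numeric limit stated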). The conditions noted are these: rat INS-1E insulin secretion, at 10 µM, stronger effect = higher value.
Experiment [3] can be described thus: growth inhibition of GSK3B-pretreated HCT116 cells – cell-based, CellTiter-Glo, 0.2 to 20 µM (AID 1117336;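 active = compounds lowering colon cancer cell viability after pretreatment blocking the GSK3B kinase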). The conditions noted are these: HCT116 viability after GSK3B inhibitor, at 20 µM, stronger effect = higher value. For orientation: ATP-based viability assays read luminescence as a measure of living cells.
Experiment [4] is described as follows: inhibition of endothelial tube formation, primary screen, imaging, VEGF stimulated, CD31 staining, tube area, NPC library (AID 1117340). The conditions noted are these: VEGF-stimulated ADSC/ECFC co-culture, at 10 µM, stronger effect = higher value.
Experiment [5] is described as follows: GLP1 release stimulators, primary, NCI-H716, NPC library (AID 1117341;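 active = compound raises GLP1 secretion from the human gut endocrine cells, with no numeric limit stated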). The conditions noted are these: NCI-H716 cells, at 10 µM, stronger effect = higher value.
Experiment [6] can be described thus: HCT116 colon cancer cell growth inhibition, primary screen, CellTiter-Glo luminescence, NPC library (AID 1117342;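 active = compounds that lower survival of HCT116 colon cancer cells in the luminescence readout, no numeric limit stated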). The conditions noted are these: at 20 µM (top of the series).
The nature of experiment [7]: reduced SW480 viability measured with CellTiter-Glo, NPC library, primary (AID 1117343;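 active = compounds that lower viability of the colon cancer cells in the luminescence readout, with no numeric limit stated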). The conditions noted are these: CellTiter-Glo luminescence; at 20 µM (top of the series).
Experiment [8] in a line: NPC library primary testing for decreased DLD-1 cell viability via CellTiter-Glo (AID 1117346;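 active = compounds that lower survival of DLD-1 colon cancer cells in the luminescence readout, no cutoff given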). The conditions noted are these: DLD-1 viability, CellTiter-Glo luminescence; at 20 µM (top of the series).
The nature of experiment [9]: viability loss with induced miR-34 in A549 – imaging, A549 dox-inducible miR-34, nuclei and caspase counts, primary screen (AID 1347080;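 active = compounds whose cell count with miR-34 switched on is under 0.7 times the count with it off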). The conditions noted are these: A549 miR-34 inducible, Hoechst nuclei count, 48 h.
Experiment [10] is described as follows: MELAS cybrid and Rieske KO viability enhancers – cell-based, MELAS cybrids, Rieske KO mouse fibroblasts, CellTiter-Glo, primary screen (AID 1508586;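 active = mean z-score across replicates of 1.96 or higher in either the MELAS or the Rieske mutant cell line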;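 also: z relative to plate mean and SD of compound and empty wells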). The conditions noted are these: low glucose.
Experiment [11] can be described thus: compounds altering viability of human ES cells (AID 493140; call rule not given here;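 also: cells exposed to compounds for four days before counting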). The conditions noted are these: human embryonic stem cell survival screen; stronger effect = higher value.
Experiment [12] is described as follows: P. berghei load reduction in hepatocytes – cell-based, HepG2, luciferase luminescence, HepG2 viability, primary screen (AID 624349; in the data active = parasite load remaining mostly below about 12%, no sharp cut-off; inactive = mostly above about 10%;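 also: 100% = mean of DMSO negative control wells on the same plate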). The conditions noted are these: P. berghei liver stage in HepG2, luciferase luminescence, concentration not given here; parasite load remaining: stronger effect = lower value; viability: measured here: HepG2 viability without parasites.

In experiment [13] the target is NAD(+) hydrolase SARM1 (Homo sapiens) (UniProt Q6SZW1). Briefly: blocking NAD cleavage by SARM1 SAM-TIR – cell lysate, NAD-Glo luminescence (AID 1508614;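 active = compound whose remaining NAD level is above about 45 nM, limit read from the data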;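 also: higher remaining NAD means stronger inhibition of SARM1 NADase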). The conditions noted are these: SAM-TIR HEK293T lysate NADase, at 1 µM, stronger effect = higher value.
NAD(+) hydrolase SARM1 (Homo sapiens), sequence (Q6SZW1 whole entry, looked up): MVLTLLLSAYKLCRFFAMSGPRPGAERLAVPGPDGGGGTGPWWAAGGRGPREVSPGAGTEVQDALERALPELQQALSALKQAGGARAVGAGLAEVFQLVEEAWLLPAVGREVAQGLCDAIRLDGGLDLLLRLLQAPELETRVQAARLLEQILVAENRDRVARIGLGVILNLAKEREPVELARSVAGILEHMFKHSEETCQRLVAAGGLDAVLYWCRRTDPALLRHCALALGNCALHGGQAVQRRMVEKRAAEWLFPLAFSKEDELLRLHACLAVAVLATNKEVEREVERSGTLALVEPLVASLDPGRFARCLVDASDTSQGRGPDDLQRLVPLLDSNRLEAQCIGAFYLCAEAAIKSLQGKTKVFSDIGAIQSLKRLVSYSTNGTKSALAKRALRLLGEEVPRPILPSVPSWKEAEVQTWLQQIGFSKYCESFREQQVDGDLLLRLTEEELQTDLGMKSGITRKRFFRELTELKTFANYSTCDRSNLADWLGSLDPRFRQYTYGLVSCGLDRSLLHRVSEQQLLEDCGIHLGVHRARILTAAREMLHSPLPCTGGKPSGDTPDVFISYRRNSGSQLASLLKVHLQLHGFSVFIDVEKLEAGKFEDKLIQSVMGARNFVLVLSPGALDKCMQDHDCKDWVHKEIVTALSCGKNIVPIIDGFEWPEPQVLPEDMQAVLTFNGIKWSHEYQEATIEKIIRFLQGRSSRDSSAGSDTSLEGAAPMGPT
The mark [14] stands for this setting: measured here: relative caspase fold change +Dox/-Dox.
The mark [15] stands for this setting: measured here: total cells with miR-34 induction, stronger effect = lower value.
The mark [16] stands for this setting: measured here: total cells without miR-34 induction.
Setting [17] is: MELAS cybrid survival, CellTiter-Glo 48 h, stronger effect = higher value.
Where [18] appears, read: Rieske KO mouse fibroblast survival, CellTiter-Glo 72 h.

With `Cc1cccc(Cc2cnc[nH]2)c1C`, the nuclear beta-catenin stimulation in experiment [1] (at 10 µM) was 7.4% (inactive); in experiment [1] (stimulation, at 2 µM), 8.1%. Further, the insulin secretion stimulation in [2] is 0.4% (inactive). The viability decrease in [3] is -41.9% (inactive). For the same compound, in [4], the tube area decrease was 15.5% (inactive). In addition, the GLP1 secretion stimulation in experiment [5] was 4.1% (inactive). Moreover, the inhibition of viability in experiment [6] is 4.37% (inactive). Also, the viability decrease (inhibition) is -5.1% (inactive) in experiment [7] and -9.9% (inactive) in experiment [8]. In addition, the fold change in experiment [9] (stronger effect = lower value) is 0.969 (inactive); in [9] (setting [14]) it was 0.529. The cell count in experiment [9] (setting [15]) amounted to 7080; in experiment [9] (setting [16]) it was 7310. Besides, the z-score in experiment [10] (setting [17]) was 0.317 (inactive); in [10] (setting [18]) it was -0.228.
As usually defined, the viability is a read-out of living cells in per cent, often relative to untreated cells. Regarding `O=S(=O)(O)c1cc(O)ccc1O`, the survival in experiment [11] is 4.5 (inactive). Moreover, the parasite load remaining in [12] was 113% (inactive). This compound also gave a viability in [12] of 69.3%. In addition, the nuclear beta-catenin stimulation in experiment [1] (at 10 µM) was 0.1% (inactive); in experiment [1] (stimulation, at 2 µM), 2.5%. The insulin secretion stimulation in experiment [2] is 3.2% (inactive). The viability decrease in experiment [3] was -0.4% (inactive). Also, in experiment [4], the tube area decrease is 3% (inactive). For the same compound, in experiment [5], the GLP1 secretion stimulation is -3% (inactive). For the same compound, the inhibition of viability in [6] is 2.4% (inactive). For the same compound, the figures for the viability decrease (inhibition) in [7] and in experiment [8] were 19.4% (inactive) and 10.6% (inactive), respectively. For the same compound, the fold change was 0.958 (inactive) and 1.35 (inactive) in [9] (stronger effect = lower value); 0.623 and 0.929 in experiment [9] (setting [14]). Besides, the cell count is 8960 and 8580 in experiment [9] (setting [15]); 9360 and 6370 in experiment [9] (setting [16]). For the same compound, the z-score is -0.259 (inactive) and 0.566 (inactive) in [10] (setting [17]); -0.197 and 0.515 in experiment [10] (setting [18]).
Take `COC(C)(C)CCCC(C)C/C=C/C(C)=C/C(=O)OC(C)C` (stereo not drawn): the nuclear beta-catenin stimulation is 2% (inactive) in experiment [1] (at 10 µM) and 1% in experiment [1] (stimulation, at 2 µM). Besides, the insulin secretion stimulation in experiment [2] was 1.35% (inactive). In addition, the viability decrease in [3] was 30.9% (inactive). Further, the tube area decrease in experiment [4] is 2.7% (inactive). Also, the GLP1 secretion stimulation in experiment [5] was 3.9% (inactive). The inhibition of viability in experiment [6] is 42% (inactive). For the same compound, the viability decrease (inhibition) in [7] was 9.6% (inactive); in experiment [8] it was 17.2% (inactive). Besides, in experiment [13], the remaining NAD is 10 nM (inactive).
Consider `COc1ccc2c(c1OC)CN1CCc3cc4c(cc3C1C2)OCO4` (stereo not drawn), for which the survival in experiment [11] is 0.583 (inactive). Also, the parasite load remaining in experiment [12] is 82.7% (inactive). Further, in experiment [12], the viability is 89.1%. Further, the nuclear beta-catenin stimulation in experiment [1] (at 10 µM) was 2.2% (inactive); in [1] (stimulation, at 2 µM), 2.8%. For the same compound, in experiment [2], the insulin secretion stimulation is 1.5% (inactive). The viability decrease in experiment [3] is 34.2% (inactive). Moreover, the tube area decrease in experiment [4] is 1.4% (inactive). In experiment [5], the GLP1 secretion stimulation was -1% (inactive). Further, in experiment [6], the inhibition of viability is 49.3% (inactive). For the same compound, the viability decrease (inhibition) in [7] is -5.2% (inactive); in experiment [8] it was 21.3% (inactive). The fold change in [9] (stronger effect = lower value) is 0.795 (inactive); in [9] (setting [14]), 1.12. Moreover, the values for the cell count in [9] (setting [15]) and in experiment [9] (setting [16]) were 8510 and 10700, respectively.
As to `NCc1cccnc1`, the nuclear beta-catenin stimulation is 0.8% (inactive) in experiment [1] (at 10 µM) and 1.2% in experiment [1] (stimulation, at 2 µM). In experiment [2], the insulin secretion stimulation is -1.3% (inactive). Besides, in [3], the viability decrease was 16.9% (inactive). For the same compound, the tube area decrease in [4] is -11.1% (inactive). Moreover, the GLP1 secretion stimulation in [5] was 0% (inactive). In experiment [6], the inhibition of viability was -22.4% (active). Moreover, the viability decrease (inhibition) in [7] is 1.8% (inactive); in experiment [8], -13.1% (inactive). For the same compound, the fold change in [9] (stronger effect = lower value) was 0.867 (inactive); in experiment [9] (setting [14]), 0.915. Also, the cell count is 7820 in experiment [9] (setting [15]) and 9010 in experiment [9] (setting [16]). The remaining NAD in experiment [13] was 10 nM (inactive).
